Laboratory results reported in publication PMC7862700, “An all-to-all approach to the identification of sequence-specific readers for epigenetic DNA modifications on cytosine”.

Tests used:
Test in all cases: DAPPL (digital affinity profiling via proximity ligation, sequencing); 10 mM Tris-HCl pH 7.5, 50 mM NaCl, 1 mM DTT, 4% glycerol, room temperature, 30 min; GST-TFs on glutathione beads, 16-mer random dsDNA library, 0.1% formaldehyde crosslink after washing; high values mean tight binding
[1] = target: T1, FEV (Homo sapiens, UniProt Q99581 1-238); conditions: protein: recombinant; tags: N-terminal GST; dsDNA, one strand shown
T1 sequence: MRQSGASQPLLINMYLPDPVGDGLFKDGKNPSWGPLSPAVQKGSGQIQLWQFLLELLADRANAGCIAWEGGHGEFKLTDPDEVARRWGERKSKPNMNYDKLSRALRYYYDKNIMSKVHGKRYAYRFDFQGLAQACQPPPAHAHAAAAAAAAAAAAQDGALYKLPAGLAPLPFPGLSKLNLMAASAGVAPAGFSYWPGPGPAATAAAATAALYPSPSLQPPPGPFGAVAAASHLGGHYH
Procedure, shortened: (§1)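 GST fusions of human transcription factors were expressed in yeast and captured with glutathione beads. Once given DNA barcodes and pooled alongside a tag-only sample, they were incubated for 30 min at room temperature with 200 nmole of a random double-stranded 16-mer DNA library in Tris/NaCl/DTT/glycerol buffer, then washed, crosslinked (0.1% formaldehyde), proximity-ligated, PCR-amplified and sequenced on an Illumina NextSeq500. The binding signal of each hexamer is its read frequency for a factor divided by its frequency for the tag-only sample.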

[2] = target: ETV5 (Homo sapiens, UniProt P41161 1-510); conditions: protein: recombinant; tags: N-terminal GST; dsDNA, one strand shown
Procedure, shortened: as §1

[3] = target: HSF1 (Homo sapiens, UniProt Q00613 1-529); conditions: protein: recombinant; tags: N-terminal GST; chain copies: 3; dsDNA, one strand shown
Procedure, shortened: as §1

[4] = target: T2, SPIC (Homo sapiens, UniProt Q8N5J4 1-248); conditions: protein: recombinant; tags: N-terminal GST; dsDNA, one strand shown
T2 sequence: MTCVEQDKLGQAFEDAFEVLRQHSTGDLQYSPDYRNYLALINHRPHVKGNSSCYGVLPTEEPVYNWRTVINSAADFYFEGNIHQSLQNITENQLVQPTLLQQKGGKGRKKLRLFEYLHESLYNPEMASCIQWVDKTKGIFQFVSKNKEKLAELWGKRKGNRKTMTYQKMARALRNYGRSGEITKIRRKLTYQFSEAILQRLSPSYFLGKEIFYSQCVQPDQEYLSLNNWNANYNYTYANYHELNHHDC
Procedure, shortened: as §1

[5] = target: ELF4 (Homo sapiens, UniProt Q99607 1-663); conditions: protein: recombinant; tags: N-terminal GST; dsDNA, one strand shown
Procedure, shortened: as §1

[6] = target: T3, ELK4 (Homo sapiens, UniProt P28324-2 1-405); conditions: protein: recombinant; tags: N-terminal GST; dsDNA, one strand shown
T3 sequence: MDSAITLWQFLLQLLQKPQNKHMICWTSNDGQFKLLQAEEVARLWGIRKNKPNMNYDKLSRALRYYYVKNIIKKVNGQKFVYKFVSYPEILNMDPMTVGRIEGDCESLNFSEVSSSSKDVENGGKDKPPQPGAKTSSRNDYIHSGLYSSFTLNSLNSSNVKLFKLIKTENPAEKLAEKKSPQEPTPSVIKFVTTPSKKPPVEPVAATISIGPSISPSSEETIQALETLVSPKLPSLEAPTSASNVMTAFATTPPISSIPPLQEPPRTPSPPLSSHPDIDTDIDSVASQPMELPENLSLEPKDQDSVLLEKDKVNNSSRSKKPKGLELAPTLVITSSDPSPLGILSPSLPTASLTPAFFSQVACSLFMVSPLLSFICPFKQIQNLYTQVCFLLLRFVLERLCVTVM
Procedure, shortened: as §1

[7] = target: T4, ETV2 (Homo sapiens, UniProt O00321 1-342); conditions: protein: recombinant; tags: N-terminal GST; dsDNA, one strand shown
T4 sequence: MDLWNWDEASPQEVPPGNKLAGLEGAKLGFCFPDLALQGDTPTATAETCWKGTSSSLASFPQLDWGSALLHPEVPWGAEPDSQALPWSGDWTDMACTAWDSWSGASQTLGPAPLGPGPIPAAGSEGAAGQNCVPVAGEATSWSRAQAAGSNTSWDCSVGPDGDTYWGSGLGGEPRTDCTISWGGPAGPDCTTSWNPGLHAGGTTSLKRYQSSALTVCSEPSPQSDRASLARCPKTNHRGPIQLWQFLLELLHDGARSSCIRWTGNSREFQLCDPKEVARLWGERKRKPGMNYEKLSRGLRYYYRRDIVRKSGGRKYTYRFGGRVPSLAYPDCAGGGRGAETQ
Procedure, shortened: as §1

[8] = target: T5, ELF3 (Homo sapiens, UniProt P78545 1-371); conditions: protein: recombinant; tags: N-terminal GST; dsDNA, one strand shown
T5 sequence: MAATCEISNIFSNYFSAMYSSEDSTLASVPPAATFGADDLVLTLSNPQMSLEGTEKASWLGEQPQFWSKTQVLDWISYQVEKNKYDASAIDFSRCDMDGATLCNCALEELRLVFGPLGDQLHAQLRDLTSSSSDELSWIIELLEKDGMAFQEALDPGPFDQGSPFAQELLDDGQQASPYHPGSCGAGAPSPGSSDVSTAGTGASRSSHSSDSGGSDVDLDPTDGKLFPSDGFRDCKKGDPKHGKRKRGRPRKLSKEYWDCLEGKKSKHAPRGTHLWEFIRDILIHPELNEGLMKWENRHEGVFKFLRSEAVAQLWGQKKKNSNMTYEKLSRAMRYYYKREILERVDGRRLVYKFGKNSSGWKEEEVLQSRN
Procedure, shortened: as §1

[9] = target: CRX (Homo sapiens, UniProt O43186 1-299); conditions: protein: recombinant; tags: N-terminal GST; dsDNA, one strand shown
Procedure, shortened: as §1

[10] = target: ETV1 (Homo sapiens, UniProt P50549 1-477); conditions: protein: recombinant; tags: N-terminal GST; dsDNA, one strand shown
Procedure, shortened: as §1

[11] = target: T6, ERF (Homo sapiens, UniProt P50548 1-548); conditions: protein: recombinant; tags: N-terminal GST; dsDNA, one strand shown
T6 sequence: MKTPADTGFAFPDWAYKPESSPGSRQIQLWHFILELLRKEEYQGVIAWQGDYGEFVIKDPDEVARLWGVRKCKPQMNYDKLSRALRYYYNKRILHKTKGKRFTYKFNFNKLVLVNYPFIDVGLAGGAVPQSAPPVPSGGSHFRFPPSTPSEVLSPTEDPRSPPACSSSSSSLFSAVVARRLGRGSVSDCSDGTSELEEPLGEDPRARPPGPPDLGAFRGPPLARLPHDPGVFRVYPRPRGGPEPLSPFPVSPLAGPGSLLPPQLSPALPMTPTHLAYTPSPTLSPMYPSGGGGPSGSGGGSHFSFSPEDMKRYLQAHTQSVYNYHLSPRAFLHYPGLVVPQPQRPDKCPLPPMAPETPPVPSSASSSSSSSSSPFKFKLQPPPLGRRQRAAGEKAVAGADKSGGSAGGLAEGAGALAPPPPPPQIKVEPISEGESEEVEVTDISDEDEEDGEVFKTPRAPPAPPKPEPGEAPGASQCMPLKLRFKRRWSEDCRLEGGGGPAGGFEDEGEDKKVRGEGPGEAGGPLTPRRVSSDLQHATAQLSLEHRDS
Procedure, shortened: as §1

[12] = target: T7, ETV3L (Homo sapiens, UniProt Q6ZN32 1-361); conditions: protein: recombinant; tags: N-terminal GST; dsDNA, one strand shown
T7 sequence: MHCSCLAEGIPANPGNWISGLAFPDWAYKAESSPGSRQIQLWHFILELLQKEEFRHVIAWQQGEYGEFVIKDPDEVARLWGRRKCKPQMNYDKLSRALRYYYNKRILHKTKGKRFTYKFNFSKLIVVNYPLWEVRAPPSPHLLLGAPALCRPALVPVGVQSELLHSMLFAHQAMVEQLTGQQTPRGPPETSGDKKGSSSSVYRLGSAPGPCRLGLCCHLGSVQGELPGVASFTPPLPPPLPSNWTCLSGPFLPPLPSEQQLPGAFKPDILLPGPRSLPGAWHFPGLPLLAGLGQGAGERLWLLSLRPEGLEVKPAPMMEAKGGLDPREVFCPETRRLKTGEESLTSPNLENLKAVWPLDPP
Procedure, shortened: as §1

[13] = target: T8, ETS2 (Homo sapiens, UniProt P15036 1-469); conditions: protein: recombinant; tags: N-terminal GST; dsDNA, one strand shown
T8 sequence: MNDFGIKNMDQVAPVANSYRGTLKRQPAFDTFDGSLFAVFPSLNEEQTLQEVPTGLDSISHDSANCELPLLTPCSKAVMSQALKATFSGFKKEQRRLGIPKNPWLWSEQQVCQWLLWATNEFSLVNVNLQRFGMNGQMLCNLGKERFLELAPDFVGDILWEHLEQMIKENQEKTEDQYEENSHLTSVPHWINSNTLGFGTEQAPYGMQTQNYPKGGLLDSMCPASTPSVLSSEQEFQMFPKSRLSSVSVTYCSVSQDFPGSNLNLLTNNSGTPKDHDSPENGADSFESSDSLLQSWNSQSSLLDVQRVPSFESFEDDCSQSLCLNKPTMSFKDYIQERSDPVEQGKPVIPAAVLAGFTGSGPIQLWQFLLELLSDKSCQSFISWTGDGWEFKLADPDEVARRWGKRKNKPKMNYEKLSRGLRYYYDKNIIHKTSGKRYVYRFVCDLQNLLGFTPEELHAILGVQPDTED
Procedure, shortened: as §1

[14] = target: T9, SPDEF (Homo sapiens, UniProt O95238 1-335); conditions: protein: recombinant; tags: N-terminal GST; dsDNA, one strand shown
T9 sequence: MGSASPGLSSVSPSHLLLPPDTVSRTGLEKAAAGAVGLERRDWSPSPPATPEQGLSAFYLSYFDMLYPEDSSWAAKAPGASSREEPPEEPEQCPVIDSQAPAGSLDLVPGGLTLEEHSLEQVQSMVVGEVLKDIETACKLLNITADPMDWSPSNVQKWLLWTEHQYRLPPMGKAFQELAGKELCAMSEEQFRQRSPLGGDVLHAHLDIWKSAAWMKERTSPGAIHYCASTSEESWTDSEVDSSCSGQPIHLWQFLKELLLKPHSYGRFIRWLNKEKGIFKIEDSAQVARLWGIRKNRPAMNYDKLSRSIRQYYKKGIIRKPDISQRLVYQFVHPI
Procedure, shortened: as §1

[15] = target: T10, ETV7 (Homo sapiens, UniProt Q9Y603 1-341); conditions: protein: recombinant; tags: N-terminal GST; dsDNA, one strand shown
T10 sequence: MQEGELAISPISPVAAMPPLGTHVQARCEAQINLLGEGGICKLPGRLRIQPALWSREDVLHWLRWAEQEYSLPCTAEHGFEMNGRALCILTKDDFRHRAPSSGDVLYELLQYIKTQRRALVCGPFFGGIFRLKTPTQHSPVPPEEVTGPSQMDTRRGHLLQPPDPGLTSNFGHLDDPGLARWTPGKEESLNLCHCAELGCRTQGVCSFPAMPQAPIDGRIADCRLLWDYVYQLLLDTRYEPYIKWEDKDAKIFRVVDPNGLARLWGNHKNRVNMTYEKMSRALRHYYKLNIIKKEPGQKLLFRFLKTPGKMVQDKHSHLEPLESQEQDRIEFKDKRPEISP
Procedure, shortened: as §1

[16] = target: T11, ELF5 (Homo sapiens, UniProt Q9UKW6-2 1-255); conditions: protein: recombinant; tags: N-terminal GST; dsDNA, one strand shown
T11 sequence: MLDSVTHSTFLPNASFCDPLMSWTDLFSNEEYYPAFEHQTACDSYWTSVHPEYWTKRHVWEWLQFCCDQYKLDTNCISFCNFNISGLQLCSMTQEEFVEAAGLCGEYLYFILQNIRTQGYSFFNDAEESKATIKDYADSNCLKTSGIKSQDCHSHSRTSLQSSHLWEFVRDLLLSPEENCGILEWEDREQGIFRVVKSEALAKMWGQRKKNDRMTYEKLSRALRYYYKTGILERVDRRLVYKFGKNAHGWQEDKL
Procedure, shortened: as §1

[17] = target: T12, ETV3 (Homo sapiens, UniProt P41162-2 1-143); conditions: protein: recombinant; tags: N-terminal GST; dsDNA, one strand shown
T12 sequence: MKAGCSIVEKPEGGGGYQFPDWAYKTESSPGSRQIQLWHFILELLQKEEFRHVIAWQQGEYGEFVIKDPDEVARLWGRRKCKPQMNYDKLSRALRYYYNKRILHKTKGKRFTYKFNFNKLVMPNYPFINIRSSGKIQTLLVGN
Procedure, shortened: as §1

[18] = target: ETV6 (Homo sapiens, UniProt P41212 1-452); conditions: protein: recombinant; tags: N-terminal GST; dsDNA, one strand shown
Procedure, shortened: as §1

Sequence of ETV1 (P50549 whole entry): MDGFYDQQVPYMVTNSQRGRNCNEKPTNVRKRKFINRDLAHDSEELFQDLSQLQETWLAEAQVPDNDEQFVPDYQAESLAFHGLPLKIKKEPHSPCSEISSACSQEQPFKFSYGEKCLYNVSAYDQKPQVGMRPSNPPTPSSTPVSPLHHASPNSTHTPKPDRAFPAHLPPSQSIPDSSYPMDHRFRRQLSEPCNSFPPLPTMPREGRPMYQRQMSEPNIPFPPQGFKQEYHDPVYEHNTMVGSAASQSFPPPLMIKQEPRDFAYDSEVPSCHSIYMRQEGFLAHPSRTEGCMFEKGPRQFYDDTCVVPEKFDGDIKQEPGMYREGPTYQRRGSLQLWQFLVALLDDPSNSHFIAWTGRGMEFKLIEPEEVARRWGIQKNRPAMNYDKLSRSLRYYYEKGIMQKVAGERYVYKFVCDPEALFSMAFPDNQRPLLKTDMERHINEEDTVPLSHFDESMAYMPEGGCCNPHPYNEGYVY
Sequence of HSF1 (Q00613 whole entry): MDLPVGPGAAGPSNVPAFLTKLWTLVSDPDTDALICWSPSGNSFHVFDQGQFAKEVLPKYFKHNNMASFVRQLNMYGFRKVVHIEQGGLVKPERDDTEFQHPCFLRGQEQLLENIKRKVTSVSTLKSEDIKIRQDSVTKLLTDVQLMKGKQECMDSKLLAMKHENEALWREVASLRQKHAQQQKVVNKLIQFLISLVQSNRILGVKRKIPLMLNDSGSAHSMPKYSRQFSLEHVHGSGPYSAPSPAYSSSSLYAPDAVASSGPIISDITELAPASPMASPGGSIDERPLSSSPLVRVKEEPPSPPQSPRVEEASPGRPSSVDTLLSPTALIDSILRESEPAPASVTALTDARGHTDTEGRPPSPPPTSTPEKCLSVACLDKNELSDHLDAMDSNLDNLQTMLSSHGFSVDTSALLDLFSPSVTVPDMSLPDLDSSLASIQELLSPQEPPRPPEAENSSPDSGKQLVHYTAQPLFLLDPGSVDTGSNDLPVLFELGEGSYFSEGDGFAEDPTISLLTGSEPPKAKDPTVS
Sequence of CRX (O43186 whole entry): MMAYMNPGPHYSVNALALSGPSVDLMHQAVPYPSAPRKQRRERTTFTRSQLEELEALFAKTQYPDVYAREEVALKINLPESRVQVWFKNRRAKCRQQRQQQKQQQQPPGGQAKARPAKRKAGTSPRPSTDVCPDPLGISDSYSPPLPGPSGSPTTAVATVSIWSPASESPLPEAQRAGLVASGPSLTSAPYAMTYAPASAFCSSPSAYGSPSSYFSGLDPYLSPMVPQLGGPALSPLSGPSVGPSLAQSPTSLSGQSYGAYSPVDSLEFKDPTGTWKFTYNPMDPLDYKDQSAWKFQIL
Sequence of ETV5 (P41161 whole entry): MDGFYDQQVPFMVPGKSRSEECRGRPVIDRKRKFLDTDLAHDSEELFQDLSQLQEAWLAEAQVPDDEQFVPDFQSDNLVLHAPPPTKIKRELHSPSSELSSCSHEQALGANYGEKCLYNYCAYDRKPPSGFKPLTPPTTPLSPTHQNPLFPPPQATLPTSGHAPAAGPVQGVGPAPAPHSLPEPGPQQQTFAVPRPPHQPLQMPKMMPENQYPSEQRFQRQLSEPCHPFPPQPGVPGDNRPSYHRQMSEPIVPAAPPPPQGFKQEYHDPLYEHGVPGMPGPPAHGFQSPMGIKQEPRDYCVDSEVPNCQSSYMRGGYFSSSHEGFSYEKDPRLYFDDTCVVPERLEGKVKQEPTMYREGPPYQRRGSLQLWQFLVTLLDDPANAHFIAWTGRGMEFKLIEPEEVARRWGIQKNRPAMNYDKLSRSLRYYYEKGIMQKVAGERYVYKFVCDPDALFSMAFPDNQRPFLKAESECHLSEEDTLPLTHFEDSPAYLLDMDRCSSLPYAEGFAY
Sequence of ELF4 (Q99607 whole entry): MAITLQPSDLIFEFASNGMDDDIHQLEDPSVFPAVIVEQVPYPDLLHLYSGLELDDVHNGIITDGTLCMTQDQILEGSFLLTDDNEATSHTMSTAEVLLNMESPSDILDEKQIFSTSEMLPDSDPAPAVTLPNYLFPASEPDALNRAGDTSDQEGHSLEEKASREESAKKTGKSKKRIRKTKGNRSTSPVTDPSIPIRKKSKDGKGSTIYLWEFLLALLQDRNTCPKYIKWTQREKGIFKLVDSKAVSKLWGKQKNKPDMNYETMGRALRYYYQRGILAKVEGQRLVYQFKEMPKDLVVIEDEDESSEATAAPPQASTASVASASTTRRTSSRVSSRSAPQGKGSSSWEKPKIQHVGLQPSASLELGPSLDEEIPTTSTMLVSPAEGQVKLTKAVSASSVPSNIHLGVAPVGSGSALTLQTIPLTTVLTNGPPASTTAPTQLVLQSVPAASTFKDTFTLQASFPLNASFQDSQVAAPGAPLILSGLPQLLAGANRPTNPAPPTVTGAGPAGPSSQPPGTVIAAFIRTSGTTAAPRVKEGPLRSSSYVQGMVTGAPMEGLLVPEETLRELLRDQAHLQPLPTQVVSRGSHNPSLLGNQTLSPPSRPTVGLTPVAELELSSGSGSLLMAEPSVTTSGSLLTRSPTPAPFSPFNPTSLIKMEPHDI
Sequence of ETV6 (P41212 whole entry): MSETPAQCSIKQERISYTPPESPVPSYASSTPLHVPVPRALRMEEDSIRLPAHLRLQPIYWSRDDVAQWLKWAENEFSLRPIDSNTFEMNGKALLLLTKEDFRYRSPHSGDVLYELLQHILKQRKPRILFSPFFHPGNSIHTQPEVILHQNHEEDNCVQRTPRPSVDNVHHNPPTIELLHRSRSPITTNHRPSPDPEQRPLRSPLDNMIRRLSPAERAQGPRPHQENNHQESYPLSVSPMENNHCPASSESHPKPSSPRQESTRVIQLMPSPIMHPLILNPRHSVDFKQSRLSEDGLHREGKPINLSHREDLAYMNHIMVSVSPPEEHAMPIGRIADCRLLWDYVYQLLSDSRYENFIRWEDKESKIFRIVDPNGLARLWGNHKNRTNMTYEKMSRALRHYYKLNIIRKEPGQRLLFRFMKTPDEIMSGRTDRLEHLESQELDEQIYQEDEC

TTAAGG
binding signal [1]: 1.16 fold enrichment (6-mer frequency, TF over GST control) | binding signal [2]: 1.11 fold enrichment (6-mer frequency, TF over GST control) | binding signal [3]: 1.67 fold enrichment (6-mer frequency, TF over GST control) | binding signal [4]: 1.23 fold enrichment (6-mer frequency, TF over GST control) | binding signal [5]: 1.14 fold enrichment (6-mer frequency, TF over GST control) | binding signal [6]: 1.25 fold enrichment (6-mer frequency, TF over GST control) | binding signal [7]: 1.23 fold enrichment (6-mer frequency, TF over GST control) | binding signal [8]: 1.2 fold enrichment (6-mer frequency, TF over GST control) | binding signal [9]: 2.78 fold enrichment (6-mer frequency, TF over GST control) | binding signal [10]: 1.15 fold enrichment (6-mer frequency, TF over GST control) | binding signal [11]: 1.16 fold enrichment (6-mer frequency, TF over GST control) | binding signal [12]: 1.09 fold enrichment (6-mer frequency, TF over GST control) | binding signal [13]: 1.1 fold enrichment (6-mer frequency, TF over GST control) | binding signal [14]: 1.28 fold enrichment (6-mer frequency, TF over GST control) | binding signal [15]: 1.12 fold enrichment (6-mer frequency, TF over GST control) | binding signal [16]: 1.26 fold enrichment (6-mer frequency, TF over GST control) | binding signal [17]: 1.16 fold enrichment (6-mer frequency, TF over GST control) | binding signal [18]: 1.06 fold enrichment (6-mer frequency, TF over GST control)
